{"source": "PubChem BioAssay (EPA / NIEHS)", "key": {"[1]": {"target": "human Acetylcholinesterase (AChE), ACHE (gene 43) (UniProt P22303)", "sequence (P22303 whole entry, looked up)": "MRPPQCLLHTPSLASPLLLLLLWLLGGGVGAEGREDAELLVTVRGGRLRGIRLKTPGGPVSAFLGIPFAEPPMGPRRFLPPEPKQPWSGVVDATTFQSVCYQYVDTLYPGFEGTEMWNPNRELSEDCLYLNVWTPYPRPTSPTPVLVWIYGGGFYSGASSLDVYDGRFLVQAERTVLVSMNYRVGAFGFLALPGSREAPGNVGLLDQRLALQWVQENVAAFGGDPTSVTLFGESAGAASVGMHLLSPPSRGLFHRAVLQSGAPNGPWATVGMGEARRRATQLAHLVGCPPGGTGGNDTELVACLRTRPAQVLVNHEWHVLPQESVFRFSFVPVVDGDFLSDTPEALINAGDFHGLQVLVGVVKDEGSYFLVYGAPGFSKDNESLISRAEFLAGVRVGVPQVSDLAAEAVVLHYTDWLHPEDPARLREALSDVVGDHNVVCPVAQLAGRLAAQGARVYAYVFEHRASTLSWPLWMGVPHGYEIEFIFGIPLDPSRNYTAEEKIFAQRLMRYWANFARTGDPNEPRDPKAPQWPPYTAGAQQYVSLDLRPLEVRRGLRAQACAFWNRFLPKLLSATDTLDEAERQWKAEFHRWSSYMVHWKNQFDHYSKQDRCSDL", "test": "NVS_ENZ_hAChE: NovaScreen (NVS) Enzymatic Assay for human Acetylcholinesterase (AChE) (AID 2283129)", "how_it_was_run": "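Actives from a duplicate single-point screen (25 uM) were followed up in concentration series. Enzyme activity read by absorbance (colorimetric) 0.33 hour after dosing, cell-free, normalized to DMSO, with loss of signal scored.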"}, "[2]": {"target": "human AMP-activated Protein Kinase, alpha 1 (AMPKa1), PRKAA1 (gene 5562) (UniProt Q13131)", "sequence (Q13131 whole entry, looked up)": "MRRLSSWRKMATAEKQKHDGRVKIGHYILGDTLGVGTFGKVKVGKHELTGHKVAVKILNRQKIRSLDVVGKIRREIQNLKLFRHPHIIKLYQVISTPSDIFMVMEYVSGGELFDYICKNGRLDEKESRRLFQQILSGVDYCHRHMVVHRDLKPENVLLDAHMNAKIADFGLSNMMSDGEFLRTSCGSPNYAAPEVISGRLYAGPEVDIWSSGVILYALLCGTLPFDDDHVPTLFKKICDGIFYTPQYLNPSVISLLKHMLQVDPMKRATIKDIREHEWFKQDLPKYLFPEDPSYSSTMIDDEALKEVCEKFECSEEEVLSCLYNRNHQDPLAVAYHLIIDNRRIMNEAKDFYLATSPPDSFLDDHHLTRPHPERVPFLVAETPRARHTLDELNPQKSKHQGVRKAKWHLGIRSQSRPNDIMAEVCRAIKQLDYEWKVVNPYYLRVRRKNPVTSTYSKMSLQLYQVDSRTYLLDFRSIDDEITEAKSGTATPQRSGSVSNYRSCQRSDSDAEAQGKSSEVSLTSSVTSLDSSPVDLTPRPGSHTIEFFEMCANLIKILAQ", "test": "NVS_ENZ_hAMPKa1: NovaScreen (NVS) Enzymatic Assay for human AMP-activated Protein Kinase, alpha 1 (AMPKa1) (AID 2283130)", "how_it_was_run": "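Compounds were screened in duplicate at 25 uM, and those reaching ~30% inhibition were titrated up to 50 uM. The enzyme was recombinant human AMPKα1, and kinase turnover was read by fluorescence/mobility shift 1 h post-dosing as loss of signal versus DMSO.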"}, "[3]": {"target": "human p21 Activated Kinase 4 (PAK4), PAK4 (gene 10298) (UniProt O96013)", "test": "NVS_ENZ_hPAK4: NovaScreen (NVS) Enzymatic Assay for human p21 Activated Kinase 4 (PAK4) (AID 2283189)", "how_it_was_run": "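Extracted PAK4 enzyme activity read by fluorescence with mobility-shift separation 1 h after chemical addition. Duplicate single-concentration screen at 25 uM, DMSO as negative control.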"}, "[4]": {"target": "human Protein Tyrosine Phosphatase Non-receptor Type 2 (PTPN2), PTPN2 (gene 5771) (UniProt P17706)", "test": "NVS_ENZ_hPTPN2: NovaScreen (NVS) Enzymatic Assay for human Protein Tyrosine Phosphatase Non-receptor Type 2 (PTPN2) (AID 2283207)", "how_it_was_run": "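Activity measured as fluorescence after mobility-shift separation of substrate and product, 1 h after compound. Duplicate single-point 25 uM primary testing, concentration series for actives; inhibition scored as signal loss relative to DMSO baseline.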"}, "[5]": {"target": "rat Monoamine Oxidase, MAO-B, Peripheral (MAOBP), Maob (gene 25750) (UniProt P19643)", "sequence (P19643 whole entry, looked up)": "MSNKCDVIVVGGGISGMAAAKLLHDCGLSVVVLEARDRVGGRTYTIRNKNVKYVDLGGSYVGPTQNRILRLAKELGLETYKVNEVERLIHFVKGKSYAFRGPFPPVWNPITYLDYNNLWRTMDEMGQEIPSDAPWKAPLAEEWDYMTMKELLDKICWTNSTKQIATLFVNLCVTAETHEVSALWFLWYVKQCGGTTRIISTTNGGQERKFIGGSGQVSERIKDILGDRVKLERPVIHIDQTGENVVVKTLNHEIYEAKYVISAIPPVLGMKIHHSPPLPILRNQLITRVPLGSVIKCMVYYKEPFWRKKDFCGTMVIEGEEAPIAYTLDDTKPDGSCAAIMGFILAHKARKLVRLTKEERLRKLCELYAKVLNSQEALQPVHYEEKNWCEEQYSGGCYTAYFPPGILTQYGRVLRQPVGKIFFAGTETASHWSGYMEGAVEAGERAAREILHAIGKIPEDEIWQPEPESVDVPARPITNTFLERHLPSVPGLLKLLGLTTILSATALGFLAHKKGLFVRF", "test": "NVS_ENZ_rMAOBP: NovaScreen (NVS) Enzymatic Assay for rat Monoamine Oxidase, MAO-B, Peripheral (MAOBP) (AID 2283242)"}, "[6]": {"target": "human Neonicotinoid receptor (NNR), CHRNA2 (gene 1135) (UniProt Q15822)", "test": "NVS_LGIC_hNNR_NBungSens: NovaScreen (NVS) Ligand-Gated Ion Channel Assay for human Neonicotinoid receptor (NNR) (AID 2283313)", "how_it_was_run": "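Compounds first screened in duplicate at 25 uM, then actives re-tested in single-replicate dose series up to 50 uM. Binding measured as displacement of specific radioligand from neuroblastoma membrane receptors after 2 h, scintillation read on filters.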"}, "[7]": {"target": "Norway rat Vesicular Monoamine Transporter (VMAT2), neurotransmitter transporter, Slc18a2 (gene 25549) (UniProt Q01827)", "sequence (Q01827 whole entry, looked up)": "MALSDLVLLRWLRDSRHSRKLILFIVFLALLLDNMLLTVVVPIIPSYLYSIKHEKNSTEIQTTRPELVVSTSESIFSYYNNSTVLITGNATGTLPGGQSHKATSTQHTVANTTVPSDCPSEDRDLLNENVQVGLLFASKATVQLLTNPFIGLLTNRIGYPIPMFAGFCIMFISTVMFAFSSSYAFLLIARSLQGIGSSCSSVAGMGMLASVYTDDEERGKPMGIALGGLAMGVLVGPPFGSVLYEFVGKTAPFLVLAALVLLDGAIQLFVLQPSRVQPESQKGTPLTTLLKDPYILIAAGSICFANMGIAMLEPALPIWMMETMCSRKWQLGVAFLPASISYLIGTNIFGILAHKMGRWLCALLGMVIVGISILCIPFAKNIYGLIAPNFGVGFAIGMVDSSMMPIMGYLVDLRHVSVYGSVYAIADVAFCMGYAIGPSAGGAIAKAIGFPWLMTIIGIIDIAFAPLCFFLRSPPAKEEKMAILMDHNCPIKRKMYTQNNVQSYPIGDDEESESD", "test": "NVS_TR_rVMAT2: NovaScreen (NVS) Transporter Assay for Norway rat Vesicular Monoamine Transporter (VMAT2), neurotransmitter transporter (AID 2283376);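 also: actives lower the bound radioligand signal below the DMSO level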", "how_it_was_run": "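Using rat forebrain membranes, specific radioligand binding to VMAT2 was measured by filtration and scintillation counting after 1 hour. Chemicals screened at 25 uM in duplicate, actives retested in concentration series, DMSO baseline.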"}, "[8]": {"target": "Protein deacetylase HDAC6 (Homo sapiens) (UniProt Q9UBN7)", "sequence (Q9UBN7 whole entry, looked up)": "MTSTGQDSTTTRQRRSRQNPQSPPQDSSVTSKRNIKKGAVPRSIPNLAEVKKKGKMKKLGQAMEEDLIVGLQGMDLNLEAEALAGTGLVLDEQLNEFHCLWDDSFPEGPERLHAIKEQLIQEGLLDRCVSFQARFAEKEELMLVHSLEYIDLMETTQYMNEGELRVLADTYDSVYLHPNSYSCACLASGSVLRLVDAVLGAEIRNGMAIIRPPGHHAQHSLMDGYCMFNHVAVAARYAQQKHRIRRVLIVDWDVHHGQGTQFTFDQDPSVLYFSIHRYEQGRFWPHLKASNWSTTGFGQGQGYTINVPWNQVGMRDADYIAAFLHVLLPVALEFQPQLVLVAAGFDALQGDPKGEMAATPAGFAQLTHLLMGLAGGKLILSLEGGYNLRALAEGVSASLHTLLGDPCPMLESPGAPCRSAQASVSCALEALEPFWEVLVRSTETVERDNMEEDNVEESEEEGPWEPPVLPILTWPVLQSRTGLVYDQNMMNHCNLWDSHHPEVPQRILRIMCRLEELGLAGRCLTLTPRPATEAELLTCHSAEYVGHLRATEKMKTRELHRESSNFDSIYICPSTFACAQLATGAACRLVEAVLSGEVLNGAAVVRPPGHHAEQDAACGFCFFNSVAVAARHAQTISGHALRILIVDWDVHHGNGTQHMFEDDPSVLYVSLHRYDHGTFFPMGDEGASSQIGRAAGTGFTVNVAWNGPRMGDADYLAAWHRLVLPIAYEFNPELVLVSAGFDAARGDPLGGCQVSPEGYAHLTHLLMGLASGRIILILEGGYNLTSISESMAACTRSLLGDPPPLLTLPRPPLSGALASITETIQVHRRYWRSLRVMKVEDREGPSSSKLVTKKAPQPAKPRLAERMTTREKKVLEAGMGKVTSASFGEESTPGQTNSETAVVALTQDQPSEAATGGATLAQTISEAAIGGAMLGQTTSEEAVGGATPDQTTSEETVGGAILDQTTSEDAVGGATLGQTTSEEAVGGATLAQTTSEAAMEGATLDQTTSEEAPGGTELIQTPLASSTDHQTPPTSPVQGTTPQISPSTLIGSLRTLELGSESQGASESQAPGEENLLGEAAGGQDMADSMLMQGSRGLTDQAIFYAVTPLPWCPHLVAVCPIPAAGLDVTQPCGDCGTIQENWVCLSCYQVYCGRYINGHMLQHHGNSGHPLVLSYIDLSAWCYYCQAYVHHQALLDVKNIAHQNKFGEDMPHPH", "test": "NVS_ENZ_hHDAC6: NovaScreen (NVS) Enzymatic Assay for human Histone Deacetylase 6 (HDAC6) (AID 2283164)", "how_it_was_run": "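Concentration-response runs up to 50 uM followed a duplicate 25 uM single-point screen. Deacetylase activity of recombinant human HDAC6 read by fluorescence after 1 h, with mobility-shift separation of substrate and product; DMSO as baseline.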"}, "[9]": {"target": "human CYP4F12, CYP4F12 (gene 66002) (UniProt Q9HCS2)", "sequence (Q9HCS2 whole entry, looked up)": "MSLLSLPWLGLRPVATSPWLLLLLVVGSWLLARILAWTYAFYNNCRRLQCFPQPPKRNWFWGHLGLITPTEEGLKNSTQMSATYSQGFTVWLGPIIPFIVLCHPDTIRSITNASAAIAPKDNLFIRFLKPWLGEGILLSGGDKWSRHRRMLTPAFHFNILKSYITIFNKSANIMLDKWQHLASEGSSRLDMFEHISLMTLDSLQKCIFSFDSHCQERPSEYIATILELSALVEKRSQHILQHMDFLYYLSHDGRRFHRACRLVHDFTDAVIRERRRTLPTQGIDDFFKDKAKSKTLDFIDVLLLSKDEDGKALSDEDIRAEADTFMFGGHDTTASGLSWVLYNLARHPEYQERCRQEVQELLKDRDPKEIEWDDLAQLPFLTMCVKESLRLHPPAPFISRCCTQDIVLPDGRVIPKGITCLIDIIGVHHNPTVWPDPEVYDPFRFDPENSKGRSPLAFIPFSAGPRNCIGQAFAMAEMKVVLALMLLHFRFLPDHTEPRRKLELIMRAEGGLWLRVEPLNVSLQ", "test": "NVS_ADME_hCYP4F12: NovaScreen (NVS) CYP450-related Enzyme Activity (ADME) Assay for human CYP4F12 (AID 2283111)", "how_it_was_run": "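Recombinant enzyme with a fluorescent substrate, signal read at 0.5 h post-dose; activity loss analysed relative to acetonitrile. Compounds first run in duplicate at 10 uM, with follow-up concentration-response testing of actives.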"}, "PPP2CA (gene 5515)": {"target": "PPP2CA (gene 5515) (UniProt P67775)", "test": "NVS_ENZ_hPPP2CA: NovaScreen (NVS) Enzymatic Assay for human Protein Phosphatase 2 Aatalytic subunit Alpha (PPP2CA) (AID 2283199)", "how_it_was_run": "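Cell-free phosphatase activity: fluorescent substrate turnover by recombinant human enzyme, resolved by mobility shift at 1.33 h. Compounds passing the 25 uM duplicate primary screen were rerun in singleton series with a 50 uM top concentration.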"}, "[10]": {"target": "human Fibroblast Growth Factor Receptor 1 (FGFR1), FGFR1 (gene 2260) (UniProt P11362)", "sequence (P11362 whole entry, looked up)": "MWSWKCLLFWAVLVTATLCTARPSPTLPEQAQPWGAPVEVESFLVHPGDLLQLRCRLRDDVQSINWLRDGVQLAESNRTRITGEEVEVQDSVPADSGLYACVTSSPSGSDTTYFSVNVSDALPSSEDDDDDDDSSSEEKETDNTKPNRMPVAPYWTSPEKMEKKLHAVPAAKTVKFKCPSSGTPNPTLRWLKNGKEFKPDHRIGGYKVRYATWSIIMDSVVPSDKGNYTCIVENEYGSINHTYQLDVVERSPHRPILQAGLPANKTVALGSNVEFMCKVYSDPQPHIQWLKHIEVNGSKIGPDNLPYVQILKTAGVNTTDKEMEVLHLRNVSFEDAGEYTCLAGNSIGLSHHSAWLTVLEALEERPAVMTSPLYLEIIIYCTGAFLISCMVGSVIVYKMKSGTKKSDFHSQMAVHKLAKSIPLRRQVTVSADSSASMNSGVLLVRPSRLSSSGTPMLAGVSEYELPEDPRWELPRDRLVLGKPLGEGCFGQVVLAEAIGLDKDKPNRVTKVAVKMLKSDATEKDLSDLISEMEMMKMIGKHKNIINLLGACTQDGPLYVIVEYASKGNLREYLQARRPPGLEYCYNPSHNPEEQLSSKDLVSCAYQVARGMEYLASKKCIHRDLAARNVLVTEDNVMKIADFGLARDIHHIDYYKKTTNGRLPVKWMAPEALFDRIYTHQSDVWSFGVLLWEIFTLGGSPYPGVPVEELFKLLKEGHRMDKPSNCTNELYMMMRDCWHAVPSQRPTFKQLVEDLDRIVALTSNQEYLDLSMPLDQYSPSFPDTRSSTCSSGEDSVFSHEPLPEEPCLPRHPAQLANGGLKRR", "test": "NVS_ENZ_hFGFR1: NovaScreen (NVS) Enzymatic Assay for human Fibroblast Growth Factor Receptor 1 (FGFR1) (AID 2283159)", "how_it_was_run": "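Cell-free recombinant kinase with fluorescent substrate, product separated by electrophoretic mobility shift; read 1 hour after dosing, loss of signal relative to DMSO. Initial screen in duplicate at 25 uM, actives followed in concentration series.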"}, "[11]": {"target": "human Tyrosine Protein Kinase Receptor Tie-2 (Tie2), TEK (gene 7010) (UniProt Q02763)", "test": "NVS_ENZ_hTie2: NovaScreen (NVS) Enzymatic Assay for human Tyrosine Protein Kinase Receptor Tie-2 (Tie2) (AID 2283225)", "how_it_was_run": "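Substrate and product were separated by mobility shift and detected by fluorescence after a 1-hour reaction with recombinant Tie2. Chemicals passing a 25 uM single-point screen were titrated to a maximum of 50 uM. Results were normalized to DMSO baseline.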"}, "[12]": {"target": "human Mitogen-Activated Protein Kinase 1 (MAPK 1), MAPK1 (gene 5594) (UniProt P28482)", "test": "NVS_ENZ_hMAPK1: NovaScreen (NVS) Enzymatic Assay for human Mitogen-Activated Protein Kinase 1 (MAPK 1) (AID 2283175)", "how_it_was_run": "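Cell-free recombinant human MAPK1 enzymatic assay, fluorescence/electrophoretic mobility shift read at 1 h; loss of signal vs DMSO. Primary screen in duplicate at 25 uM; actives (e.g. ≥30% inhibition) run as concentration-response up to 50 uM.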"}, "[13]": {"target": "human Phosphatase and Tensin Homolog (PTEN), PTEN (gene 5728) (UniProt P60484)", "test": "NVS_ENZ_hPTEN: NovaScreen (NVS) Enzymatic Assay for human Phosphatase and Tensin Homolog (PTEN) (AID 2283203)", "how_it_was_run": "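Loss of fluorescent product signal after mobility-shift separation reports PTEN activity, recombinant human enzyme, 1 h after compound addition. Single 25 uM duplicate screen, then concentration-response on actives; DMSO baseline.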"}, "[14]": {"target": "human Raf-1 Proto-Oncogene, serine/threonine Kinase (RAF1), RAF1 (gene 5894) (UniProt P04049)", "test": "NVS_ENZ_hRAF1: NovaScreen (NVS) Enzymatic Assay for human Raf-1 Proto-Oncogene, serine/threonine Kinase (RAF1) (AID 2283216)", "how_it_was_run": "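Single-point screening at 25 uM (duplicate), followed by singleton concentration-response to 50 uM maximum for chemicals exceeding threshold. Enzyme activity from fluorescent substrate-product mobility-shift separation after 1 h, relative to DMSO.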"}}, "note": "Results filed as inconclusive are left out. Activity calls are given as the source filed them. The calls were made as follows: active = hit-call score of the fitted dose curve at least 0.9, where 1 is the maximum; inconclusive = response in the unintended direction; inactive = score below 0.9.", "data": [{"smiles": "COc1cc(C(=O)NC2CCN(C)CC2)ccc1Nc1ncc2c(n1)N(C1CCCC1)CC(F)(F)C(=O)N2C", "values": [{"measurement": "AC50", "setting": "[1]", "result": "23.4 µM (active)"}, {"measurement": "outcome", "setting": "[2]", "result": "inactive"}, {"measurement": "outcome", "setting": "[3]", "result": "inactive"}, {"measurement": "AC50", "setting": "[4]", "result": "6.13 µM (active)"}, {"measurement": "outcome", "setting": "[5]", "result": "inactive"}, {"measurement": "outcome", "setting": "[6]", "result": "inactive"}, {"measurement": "AC50", "setting": "[7]", "result": "3.01 µM (active)"}]}, {"smiles": "O=C1c2ccccc2C(=O)N1CCc1noc(-c2ccc(CN3CCCCCC3)s2)n1", "values": [{"measurement": "AC50", "setting": "[1]", "result": "13.8 µM (active)"}, {"measurement": "outcome", "setting": "[2]", "result": "inactive"}, {"measurement": "outcome", "setting": "[8]", "result": "inactive"}, {"measurement": "AC50", "setting": "[5]", "result": "11.4 µM (active)"}, {"measurement": "AC50", "setting": "[7]", "result": "2.87 µM (active)"}]}, {"smiles": "COc1cccc([C@H](O)C2CCN(CCc3ccc(F)cc3)CC2)c1OC", "values": [{"measurement": "AC50", "setting": "[9]", "result": "0.441 µM (active)"}, {"measurement": "AC50", "setting": "[5]", "result": "12.5 µM (active)"}]}, {"smiles": "CN1CCC[C@H]1c1cccnc1", "values": [{"measurement": "outcome", "setting": "[9]", "result": "inactive"}, {"measurement": "outcome", "setting": "PPP2CA (gene 5515)", "result": "inactive"}, {"measurement": "AC50", "setting": "[6]", "result": "1.3 µM (active)"}]}, {"smiles": "CC(C)NCC(O)c1ccc(O)c(O)c1", "note": "(stereo not given)", "values": [{"measurement": "AC50", "setting": "[9]", "result": "2.13 µM (active)"}, {"measurement": "outcome", "setting": "[10]", "result": "inactive"}]}, {"smiles": "CCCCC(CC)COP(=O)(OCC(CC)CCCC)OCC(CC)CCCC", "note": "(stereo not given)", "values": [{"measurement": "AC50", "setting": "[1]", "result": "32.7 µM (active)"}]}, {"smiles": "CCCCC(CC)COC(=O)CCCCCCCC(=O)OCC(CC)CCCC", "note": "(stereo not given)", "values": [{"measurement": "outcome", "setting": "[1]", "result": "inactive"}]}, {"smiles": "CN(C)C(=O)NC1(c2ccccc2)CCN(CC[C@@]2(c3ccc(F)c(F)c3)CN(C(=O)c3ccccc3)CCO2)CC1", "values": [{"measurement": "outcome", "setting": "[9]", "result": "inactive"}, {"measurement": "outcome", "setting": "[2]", "result": "inactive"}, {"measurement": "outcome", "setting": "[10]", "result": "inactive"}, {"measurement": "outcome", "setting": "[11]", "result": "inactive"}]}, {"smiles": "Cc1ccccc1Cl", "values": [{"measurement": "AC50", "setting": "[9]", "result": "7.95 µM (active)"}, {"measurement": "outcome", "setting": "[7]", "result": "inactive"}]}, {"smiles": "CC(C)CCCCCCc1ccc(O)cc1", "values": [{"measurement": "outcome", "setting": "[9]", "result": "inactive"}, {"measurement": "outcome", "setting": "[2]", "result": "inactive"}, {"measurement": "outcome", "setting": "[10]", "result": "inactive"}, {"measurement": "outcome", "setting": "[8]", "result": "inactive"}, {"measurement": "outcome", "setting": "[12]", "result": "inactive"}, {"measurement": "outcome", "setting": "[13]", "result": "inactive"}, {"measurement": "outcome", "setting": "[4]", "result": "inactive"}, {"measurement": "outcome", "setting": "[14]", "result": "inactive"}]}]}
